Compound activity: PubChem BioAssay, ICCB-Longwood Screening Facility, Harvard Medical School
CapD inh: blocks the Bacillus anthracis CapD enzyme; purified CapD enzyme, fluorescence intensity read-out; active compounds read low; z-score (test concentration not listed); 140,000 tested, 0.23% active; AID 492967; in the data active = z-score mostly below about -2.9, no sharp cut-off; inactive = mostly above about -1.9
AID504770: growth inhibitors of E. coli YBA685 in a screen for V. cholerae RctB (chromosome II replication) inhibitors; z-score (concentration not given with the values); E. coli YBA685 rctB-dependent plasmid, OD600 growth, 3 h; active compounds read low; 130,000 tested, 0.27% active; in the data active = z-score below about -2, passing the limit was not always enough
Numbers without * were called inactive. Sampled rows, rich in hits. Any-hit rate of the full collection: about 0.36%.

What do the screens show for `CCOC(=O)c1cn(C2CC2)c2c(F)c(F)c(F)cc2c1=O`?
CapD inh: -0.075; AID504770: -0.15

Results for CSC1=NC(C)(C)C=C(C)N1 ?
CapD inh: -0.41; AID504770: -0.3

How did O=C(CCNS(=O)(=O)c1ccccc1)N1CCCC1 do in these assays?
CapD inh: -0.33; AID504770: 0.25

How did O=S1(=O)CCC(NC(=S)SCc2ccccc2)C1 (centres undefined) do in these assays?
CapD inh: 0.06; AID504770: -3.8*

What do the screens show for `CCCn1c(SCC(=O)N2CCCC2)nnc1C(C)C`?
AID504770: -3.1*

What do the screens show for `C/C(=N\N1C(=O)c2ccccc2C1=O)C1C(=O)c2ccccc2C1=O`?
CapD inh: -0.46; AID504770: 0.5

How did NCC(c1ccc(F)cc1)N1CCOCC1 (centres undefined) do in these assays?
AID504770: -0.5

What do the screens show for `Cc1nc(-c2cccnc2)[nH]c(=O)c1CC1CC1`?
CapD inh: -0.42; AID504770: -3*

What do the screens show for `Clc1ccccc1N=Nc1cnc(-c2ccncc2)nc1-c1ccccc1`?
CapD inh: 0.4

Results for O=C(NC1CCN(C(=O)c2ccc(Cl)cc2)CC1)c1ccccc1 ?
CapD inh: 0.79

How did COC(=O)/C(C#N)=C/c1ccccc1C do in these assays?
CapD inh: -4.3*; AID504770: 2.1

Results for CCc1cc(Br)ccc1NC(C)=O ?
CapD inh: -0.34; AID504770: -2.7*
